Assay [1] in a line: rapamycin-like changes in RPL19A-GFP expression – cell-based, S. cerevisiae, multiplex flow cytometry, primary screen (AID 1862; in the data active = percent of DMSO control GFP below about 86%;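 note: lower values mimic rapamycin by blocking the RPL19A rise seen in DMSO cells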). Particulars: S. cerevisiae RPL19A-GFP strain, flow cytometry fluorescence, 3 h; at 10 µM; stronger effect = lower value. A general note: A flow cytometer gives signals particle by particle.
The nature of assay [2]: TOR pathway GLN3 branch reporter MEP2-GFP changes – S. cerevisiae, multiplex flow cytometry, primary screen (AID 1867;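 active = GFP response, as percent of the DMSO control, above the screen-wide mean plus 3 SD, about 139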;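 note: median GFP channel fluorescence of barcode-gated MEP2-GFP cells measured by flow cytometry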). Conditions: S. cerevisiae MEP2-GFP strain, 3 h, at 10 µM, stronger effect = higher value, 100% means same as DMSO wells.
The nature of assay [3]: TOR pathway RTG branch CIT2 reporter changes – S. cerevisiae, GFP fusion, multiplex flow cytometry, primary screen (AID 1870;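 active = percent response above a set limit, the screen-wide mean plus 3 SD, cut at about 130% in these data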;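 note: barcoded CIT2-GFP strain pooled with four other GFP strains with rapamycin as positive control; median GFP fluorescence per well over plate mean of DMSO wells so 100% = DMSO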). Particulars: S. cerevisiae CIT2-GFP expression, 3 h, at 10 µM, stronger effect = higher value.
Assay [4] is described as follows: TOR pathway LAP4-GFP level changes – S. cerevisiae, multiplex flow cytometry, primary screen (AID 1873;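 active = GFP signal, as percent of the solvent control, above the screen mean plus 3 SD, about 149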). Conditions: S. cerevisiae LAP4-GFP expression, 3 h, at 10 µM, stronger effect = higher value.
Assay [5] is described as follows: yeast AGP1-GFP level changes, GLN3 branch – cell-based, multiplex flow cytometry, S. cerevisiae, primary screen (AID 1887;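 active = GFP signal above the screen-wide mean plus 3 SD, that is over about 124.5% of the solvent control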;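 note: AGP1-GFP fusion strain of S. cerevisiae within a five-strain barcoded multiplex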). Conditions: 3 h, at 10 µM, stronger effect = higher value.
Assay [6] is described as follows: reduced mouse 2C T cell binding to pMHC/ICAM-1 vesicles – MLPCN validation set, flow cytometry, LFA-1/ICAM-1 modulator project, pilot screen (AID 2523;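 active = response below a set limit, under 55% cells CD8-positive and vesicle-bound, and CD8 cells' 90th-percentile brightness under 279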;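 for vesicle binding response: mean PE anti-B7-1 fluorescence of CD8+ cells relative to row control; 100% = QL9-loaded vesicles with DMSO vehicle in the same plate row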). Particulars: 2C mouse CD8+ T cells, at 7 µM, stronger effect = lower value; double positive events: measured here: CD8+/vesicle+ event percentage.
The target in assay [7] is Integrin beta-1 (Homo sapiens) + Integrin alpha-4 (Homo sapiens) (UniProt P13612+P05556). Description: alpha4beta1 integrin LIBS antibody binding reduction – U937 cells, HUTS-21 mAb, flow cytometry, validation set, VLA-4 allosteric modulator project, pilot screen (AID 2674).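 Note: antibody binding induced by the VLA-4 ligand LDV present at three times its Kd; 0% = LDV ligand with antibody and no compound and 100% = antibody without LDV.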 Conditions: HUTS-21 LIBS mAb binding, at 6.7 µM, stronger effect = higher value, binding induced by LDV ligand.
Chain of Integrin beta-1 (Homo sapiens) + Integrin alpha-4 (Homo sapiens) (P05556 whole entry, looked up): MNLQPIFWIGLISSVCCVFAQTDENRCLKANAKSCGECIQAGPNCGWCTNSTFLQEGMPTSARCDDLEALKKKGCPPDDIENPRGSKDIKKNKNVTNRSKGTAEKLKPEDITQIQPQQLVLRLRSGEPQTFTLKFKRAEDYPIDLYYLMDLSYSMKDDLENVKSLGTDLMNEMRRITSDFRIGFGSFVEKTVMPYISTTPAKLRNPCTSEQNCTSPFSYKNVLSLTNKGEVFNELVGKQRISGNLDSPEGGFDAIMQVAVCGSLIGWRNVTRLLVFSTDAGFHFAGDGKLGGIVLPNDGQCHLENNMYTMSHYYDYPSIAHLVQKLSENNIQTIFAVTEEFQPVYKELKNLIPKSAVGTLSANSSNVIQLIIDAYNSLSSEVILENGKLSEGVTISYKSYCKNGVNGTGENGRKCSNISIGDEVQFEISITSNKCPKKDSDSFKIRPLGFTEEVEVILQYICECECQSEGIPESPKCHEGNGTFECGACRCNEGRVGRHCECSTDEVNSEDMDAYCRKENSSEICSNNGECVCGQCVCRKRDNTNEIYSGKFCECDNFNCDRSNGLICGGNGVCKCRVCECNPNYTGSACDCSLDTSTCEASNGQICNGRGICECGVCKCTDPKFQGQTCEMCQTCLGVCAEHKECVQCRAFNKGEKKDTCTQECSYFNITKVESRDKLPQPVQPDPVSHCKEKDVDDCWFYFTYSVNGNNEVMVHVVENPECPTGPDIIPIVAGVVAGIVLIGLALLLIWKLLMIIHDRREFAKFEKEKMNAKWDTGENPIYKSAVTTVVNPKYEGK
Chain of Integrin beta-1 (Homo sapiens) + Integrin alpha-4 (Homo sapiens) (P13612 whole entry, looked up): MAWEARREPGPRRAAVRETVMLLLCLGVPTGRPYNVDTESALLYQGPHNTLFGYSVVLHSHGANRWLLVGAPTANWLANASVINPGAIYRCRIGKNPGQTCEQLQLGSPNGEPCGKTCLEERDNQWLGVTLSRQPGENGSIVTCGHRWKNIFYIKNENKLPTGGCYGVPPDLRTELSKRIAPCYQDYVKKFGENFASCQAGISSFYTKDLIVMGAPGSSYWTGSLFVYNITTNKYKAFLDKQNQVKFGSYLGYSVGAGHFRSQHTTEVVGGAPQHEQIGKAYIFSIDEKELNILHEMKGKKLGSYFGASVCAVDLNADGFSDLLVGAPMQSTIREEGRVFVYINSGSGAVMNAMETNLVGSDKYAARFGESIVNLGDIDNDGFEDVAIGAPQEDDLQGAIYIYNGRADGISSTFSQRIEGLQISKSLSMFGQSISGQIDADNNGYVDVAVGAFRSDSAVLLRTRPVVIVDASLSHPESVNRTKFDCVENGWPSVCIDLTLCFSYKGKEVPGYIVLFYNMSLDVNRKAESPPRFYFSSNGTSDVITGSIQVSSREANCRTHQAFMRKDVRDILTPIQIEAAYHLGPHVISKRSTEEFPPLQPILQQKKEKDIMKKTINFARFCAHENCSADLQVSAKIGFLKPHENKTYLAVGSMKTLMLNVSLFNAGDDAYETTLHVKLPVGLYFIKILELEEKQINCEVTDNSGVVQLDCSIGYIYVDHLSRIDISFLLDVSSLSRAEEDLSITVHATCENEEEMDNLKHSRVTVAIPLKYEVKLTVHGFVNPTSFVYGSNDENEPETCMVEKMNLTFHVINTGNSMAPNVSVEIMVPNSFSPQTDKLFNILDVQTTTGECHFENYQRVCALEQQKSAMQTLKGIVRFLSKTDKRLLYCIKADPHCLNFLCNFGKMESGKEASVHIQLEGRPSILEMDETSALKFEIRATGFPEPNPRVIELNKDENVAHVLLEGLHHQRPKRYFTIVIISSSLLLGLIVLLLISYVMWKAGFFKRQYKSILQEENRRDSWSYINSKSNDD

Assay [8] in a line: calorie-restriction mimetic ROS inhibitors, yeast – validation compound set, pilot screen (AID 2706;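 active = superoxide response below 65% of plate, a cut near 3 SD across the whole screen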;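 note: yeast exposed to compound for one week at 30 degrees C before staining; 100% = mean of all compound wells on the same plate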). Conditions: S. cerevisiae aging, superoxide DHE fluorescence; at 10 µM; stronger effect = lower value.
Assay [9] has as its target Beta-adrenergic receptor kinase 1 (Homo sapiens) (UniProt P25098). Description: GRK2 binders displacing RNA aptamer, biochemical, validation, human GRK2, bead flow cytometry (AID 488806;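 active = aptamer binding inhibition above 30%, about 3 SD of noise from non-fluorescent compounds; inactive = inhibition at or below 30%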). Conditions: bead-bound GRK2, FAM-aptamer displacement, at 10 µM, stronger effect = higher value.
Assay [10] deals with Beta-2 adrenergic receptor (Homo sapiens) (UniProt P07550). Description: agonist-induced loss of surface beta2AR – cell-based, FAP fluorogen, flow cytometry, validation set, pilot screen (AID 504459;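 active = percent response above 42, roughly 3 SD of non-fluorescent test compounds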;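 note: agonist-driven loss of surface beta2AR via internalization measured by FAP dye flow cytometry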). Conditions: Am2.2-beta2AR cells, at 10 µM, stronger effect = higher value.
Chain of Beta-2 adrenergic receptor (Homo sapiens) (P07550 whole entry, looked up): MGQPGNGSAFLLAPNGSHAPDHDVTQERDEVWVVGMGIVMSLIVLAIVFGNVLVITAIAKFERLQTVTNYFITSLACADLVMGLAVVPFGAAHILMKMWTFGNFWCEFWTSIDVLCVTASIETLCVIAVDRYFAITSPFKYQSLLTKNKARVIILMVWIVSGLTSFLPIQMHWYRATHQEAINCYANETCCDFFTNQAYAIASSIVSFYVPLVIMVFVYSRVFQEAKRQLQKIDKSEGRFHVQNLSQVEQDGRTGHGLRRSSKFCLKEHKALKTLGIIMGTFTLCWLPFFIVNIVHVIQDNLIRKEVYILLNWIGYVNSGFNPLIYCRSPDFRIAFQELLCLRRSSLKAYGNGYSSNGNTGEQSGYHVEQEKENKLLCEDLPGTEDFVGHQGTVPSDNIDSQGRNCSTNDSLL
For assay [11], the target named is AP-2 complex subunit beta (Homo sapiens) (UniProt P63010). Description: beta-arrestin/AP2 interaction blockers – biochemical, validation set, GST-AP2 beads, flow cytometry, pilot screen (AID 504541;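 active = inhibition above 54%, about 3 SD of non-fluorescent compounds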;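 note: AP2 carries R879A mutation and is captured from E. coli lysate; bead-bound FITC arrestin peptide fluorescence measuring arrestin peptide binding to AP2; 0% = DMSO wells and 100% = excess unlabeled arrestin peptide control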). Particulars: FITC arrestin peptide, at 10 µM, stronger effect = higher value, AP2 beta2 appendage fragment, R879A mutant.
Chain of AP-2 complex subunit beta (Homo sapiens) (P63010 whole entry, looked up, the tested form may be a part, one chain of several): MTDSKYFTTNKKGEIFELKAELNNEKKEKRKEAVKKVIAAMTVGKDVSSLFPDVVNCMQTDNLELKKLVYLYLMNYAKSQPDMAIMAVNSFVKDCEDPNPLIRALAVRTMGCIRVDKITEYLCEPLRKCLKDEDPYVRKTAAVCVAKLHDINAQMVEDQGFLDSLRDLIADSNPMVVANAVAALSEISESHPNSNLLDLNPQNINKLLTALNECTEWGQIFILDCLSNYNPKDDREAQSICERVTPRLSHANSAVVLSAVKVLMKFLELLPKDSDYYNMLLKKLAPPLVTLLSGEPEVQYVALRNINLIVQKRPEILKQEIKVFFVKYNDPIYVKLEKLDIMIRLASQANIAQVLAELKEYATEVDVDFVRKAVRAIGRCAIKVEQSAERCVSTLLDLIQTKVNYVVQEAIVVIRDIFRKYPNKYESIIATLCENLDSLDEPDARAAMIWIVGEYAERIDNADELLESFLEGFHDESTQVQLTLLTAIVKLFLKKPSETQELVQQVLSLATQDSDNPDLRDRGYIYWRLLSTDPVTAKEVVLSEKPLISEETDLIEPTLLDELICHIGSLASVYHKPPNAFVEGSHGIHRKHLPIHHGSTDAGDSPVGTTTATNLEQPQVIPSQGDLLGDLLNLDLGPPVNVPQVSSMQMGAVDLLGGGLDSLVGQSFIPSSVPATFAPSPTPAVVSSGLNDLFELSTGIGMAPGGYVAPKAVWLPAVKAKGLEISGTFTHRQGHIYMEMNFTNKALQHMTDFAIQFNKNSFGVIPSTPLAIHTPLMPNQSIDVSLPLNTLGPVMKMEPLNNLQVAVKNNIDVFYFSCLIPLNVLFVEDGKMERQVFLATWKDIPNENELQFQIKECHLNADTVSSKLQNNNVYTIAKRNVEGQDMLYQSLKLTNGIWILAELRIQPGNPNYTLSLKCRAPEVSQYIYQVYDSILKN
Assay [12] is described as follows: cytosolic pH regulators acting via V-ATPase – S. cerevisiae, pHLuorin, HTS validation (AID 504600; in the data active = response above about 15%;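 note: plate controls were DMSO for no effect and reference compound for full effect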). Particulars: V-ATPase proton transport, at 10 µM, stronger effect = higher value.
In assay [13] the test system is anti-desmoglein-3 scFv antibody binding to human DSG3. Description: blockers of pathogenic pemphigus antibody–desmoglein-3 binding – biochemical, validation compound set, bead-based, flow cytometry, pilot screen (AID 588368;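 active = binding below the plate cutoff, the plate median minus 3 SD, with a reading above zero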;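 note: signal is the median channel fluorescence of bead-bound GFP antibody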). Conditions: Protein G beads, DSG3-Fc, scFv-GFP binding, at 10 µM, stronger effect = lower value.
Assay [14] is described as follows: Nile Red efflux blockade in pump-expressing yeast – validation compound set, multiplex, phenotypic, pilot screen (AID 588506;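 active = efflux inhibition above 0.42, the validation set average plus 4 SD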;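 note: Nile Red retained in cells so higher fluorescence means more efflux inhibition; 0 = negative control wells and 1 = enniatin B 25 µM full block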). Conditions: S. cerevisiae pump-expressing triplex, Nile Red efflux flow cytometry; at 10 µM; stronger effect = higher value; the pumps come from Candida albicans.
The target in assay [15] is ATP-binding cassette sub-family B member 6 (Homo sapiens) (UniProt Q9NP58). Description: blockers of ABCB6-driven porphyrin uptake – K562-ABCB6 cells, flow cytometry, validation set, pilot screen (AID 588550;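 active = inhibition above the screen-wide mean plus 3 SD, about 51%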;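 note: 0% = DMSO wells and 100% = benzethonium chloride 70 µM positive control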). Particulars: K562-ABCB6 porphyrin accumulation, 1 h, at 10 µM, stronger effect = higher value.
Chain of ATP-binding cassette sub-family B member 6 (Homo sapiens) (Q9NP58 whole entry, looked up): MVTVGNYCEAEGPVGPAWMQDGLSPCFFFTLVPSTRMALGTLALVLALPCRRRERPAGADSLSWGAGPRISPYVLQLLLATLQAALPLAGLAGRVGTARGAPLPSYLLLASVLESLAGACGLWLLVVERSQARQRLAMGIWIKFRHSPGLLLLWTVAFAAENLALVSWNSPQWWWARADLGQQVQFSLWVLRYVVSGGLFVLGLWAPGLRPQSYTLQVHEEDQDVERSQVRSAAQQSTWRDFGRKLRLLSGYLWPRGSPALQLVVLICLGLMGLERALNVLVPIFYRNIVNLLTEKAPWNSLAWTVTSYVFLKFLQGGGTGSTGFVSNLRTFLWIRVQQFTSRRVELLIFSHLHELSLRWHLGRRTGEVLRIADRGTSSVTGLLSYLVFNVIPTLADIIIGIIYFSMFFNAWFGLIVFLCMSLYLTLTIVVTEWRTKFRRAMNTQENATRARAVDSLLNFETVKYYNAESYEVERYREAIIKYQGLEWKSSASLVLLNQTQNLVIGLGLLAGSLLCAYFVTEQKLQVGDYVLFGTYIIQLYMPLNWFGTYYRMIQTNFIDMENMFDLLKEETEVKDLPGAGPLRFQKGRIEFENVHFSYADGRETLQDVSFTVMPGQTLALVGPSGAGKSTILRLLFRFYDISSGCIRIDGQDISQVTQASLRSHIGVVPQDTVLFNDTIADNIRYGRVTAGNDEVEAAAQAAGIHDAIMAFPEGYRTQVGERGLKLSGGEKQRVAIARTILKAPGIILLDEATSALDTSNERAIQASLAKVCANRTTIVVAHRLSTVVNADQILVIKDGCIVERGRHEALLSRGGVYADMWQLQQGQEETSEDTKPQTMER
Assay [16] is described as follows: AML differentiation inducers, ER-HoxA9 marrow cells – cell-based, GFP/MAC1 double positive, flow cytometry, validation set, primary screen (AID 588685;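 active = differentiation response of at least 50%, scaled between solvent and reference control, from cells with both markers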;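 note: compound exposure lasts four days before antibody staining and flow analysis; 0% = DMSO wells and 100% = 5 µM fulvestrant positive control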). Conditions: stronger effect = higher value, normalized: vehicle 0, fulvestrant 100.

Inconclusive results are not listed. Calls of active or inactive are those of the source.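 Rule for the calls, unless noted: active = inhibition above 50%, about 3 SD of the validation set; inactive = the rest.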

One may read the inhibition as the drop in the measured response relative to a control, in per cent.

Chain of Beta-adrenergic receptor kinase 1 (Homo sapiens) (P25098 whole entry, looked up): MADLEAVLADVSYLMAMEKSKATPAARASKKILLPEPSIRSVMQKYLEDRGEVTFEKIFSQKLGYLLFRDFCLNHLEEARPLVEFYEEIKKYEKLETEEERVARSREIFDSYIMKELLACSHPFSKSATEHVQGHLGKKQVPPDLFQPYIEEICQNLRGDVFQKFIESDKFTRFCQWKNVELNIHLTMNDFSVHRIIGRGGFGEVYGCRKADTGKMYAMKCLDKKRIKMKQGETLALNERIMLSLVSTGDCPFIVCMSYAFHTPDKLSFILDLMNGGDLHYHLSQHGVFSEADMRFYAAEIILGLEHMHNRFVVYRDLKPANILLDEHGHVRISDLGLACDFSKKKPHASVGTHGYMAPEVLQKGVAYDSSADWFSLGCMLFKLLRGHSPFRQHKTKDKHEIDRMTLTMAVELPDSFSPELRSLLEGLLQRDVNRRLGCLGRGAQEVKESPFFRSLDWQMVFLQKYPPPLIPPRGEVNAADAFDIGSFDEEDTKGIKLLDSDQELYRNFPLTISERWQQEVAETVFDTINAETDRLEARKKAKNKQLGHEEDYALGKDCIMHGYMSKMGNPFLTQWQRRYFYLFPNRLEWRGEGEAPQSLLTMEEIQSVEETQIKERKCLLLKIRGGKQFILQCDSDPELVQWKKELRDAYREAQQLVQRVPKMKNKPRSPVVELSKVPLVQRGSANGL

`CC(=O)N/C(=C/c1ccc2c(c1)OCO2)C(=O)NCCO`: in assay [1], the percent of DMSO control GFP was 98.2% (inactive). In addition, the GFP response vs DMSO in [2] was 106% (inactive); in assay [4], 111% (inactive). The percent response of DMSO control in [3] was 93.9% (inactive). The GFP response, % of DMSO in assay [5] is 106% (inactive). In [6], this molecule registered a double positive events of 61.5%. In addition, the vesicle binding response in assay [6] is 3870% (inactive). Further, the inhibition in [7] was -5.89% (inactive); in assay [11], -4.62% (inactive); in assay [15] it was 2% (inactive). Moreover, the superoxide response (% of plate) in [8] was 106% (inactive). For the same molecule, the aptamer binding inhibition in assay [9] is 0% (inactive). In addition, the results for the response in assay [10] and in assay [12] were 2.49% (inactive) and 1.75% (inactive), respectively. For the same molecule, in assay [13], the binding (% of control) is 97.4% (inactive). Further, the efflux inhibition (fraction of control) in assay [14] is -0.42 (inactive). Further, in assay [16], the differentiation response is -5.6% (inactive).

With `COc1ccc(C(=O)Oc2ccc3c(C)cc(=O)oc3c2C(C)=O)cc1`, in [1], the percent of DMSO control GFP was 104% (inactive). The GFP response vs DMSO in [2] was 103% (inactive); in assay [4], 105% (inactive). Besides, the percent response of DMSO control in [3] is 108% (inactive). For the same molecule, in assay [5], the GFP response, % of DMSO is 106% (inactive). Also, in assay [6], the double positive events was 61.4%. Further, the vesicle binding response in assay [6] is 123% (inactive). Further, the inhibition was -5.11% (inactive) in [7], 5.55% (inactive) in assay [11] and 14% (inactive) in assay [15]. For the same molecule, the superoxide response (% of plate) in assay [8] was 103% (inactive). The aptamer binding inhibition in assay [9] is -1% (inactive). Moreover, the response in [10] is 2.26% (inactive); in assay [12], -3.4% (inactive). In [13], the binding (% of control) was 107% (inactive). For the same molecule, the efflux inhibition (fraction of control) in [14] is 0.12 (inactive). Also, the differentiation response in assay [16] was -19.2% (inactive).

`COc1ccc(N2C(=O)[C@@H]3[C@H](C2=O)[C@H]2c4ccccc4C=CN2[C@@H]3C(C)=O)cc1`: the percent of DMSO control GFP in [1] is 101% (inactive). For the same molecule, the GFP response vs DMSO was 104% (inactive) in [2] and 112% (inactive) in assay [4]. Also, the percent response of DMSO control in assay [3] was 96.5% (inactive). Further, the GFP response, % of DMSO in assay [5] is 96.8% (inactive). This molecule also showed a double positive events in [6] of 64.6%. For the same molecule, the vesicle binding response in assay [6] is 176% (inactive). Further, the values for the inhibition in assay [7], in [11] and in assay [15] were -27.9% (inactive), -12.3% (inactive) and -6% (inactive), respectively. For the same molecule, the superoxide response (% of plate) in assay [8] was 98.7% (inactive). The aptamer binding inhibition in assay [9] is 2% (inactive). In addition, the response in [10] is -19.3% (inactive); in assay [12] it was -3.65% (inactive). Besides, the binding (% of control) in assay [13] is 107% (inactive). Moreover, the efflux inhibition (fraction of control) in assay [14] was -0.26 (inactive). The differentiation response in [16] is -3.11% (inactive).

With `CC12CCC(C(=O)N(CCC#N)CCC#N)(CC1=O)C2(C)C` (stereo not given), the percent of DMSO control GFP in assay [1] was 100% (inactive). Besides, the GFP response vs DMSO is 106% (inactive) in [2] and 113% (inactive) in assay [4]. Moreover, the percent response of DMSO control in assay [3] is 95.8% (inactive). For the same molecule, the GFP response, % of DMSO in assay [5] was 108% (inactive). This molecule also yielded a double positive events in assay [6] of 61.1%. The vesicle binding response in assay [6] is 5730% (inactive). Besides, the inhibition in assay [7] is 6.4% (inactive); in assay [11] it was 44.5% (inactive); in assay [15], 9% (inactive). The superoxide response (% of plate) in assay [8] was 98% (inactive). Besides, the aptamer binding inhibition in assay [9] was 3% (inactive). Also, the results for the response in assay [10] and in [12] were -1.84% (inactive) and 0.52% (inactive), respectively. Further, in assay [13], the binding (% of control) was 100% (inactive). Further, in assay [14], the efflux inhibition (fraction of control) was -0.03 (inactive). For the same molecule, the differentiation response in assay [16] is 2.4% (inactive).

For the molecule `O=C(O)C1[C@H]2C(=O)N(C3CCCC3)C[C@]23C=C[C@H]1O3` (stereo not given in full), the percent of DMSO control GFP in assay [1] is 99.5% (inactive). The figures for the GFP response vs DMSO in [2] and in [4] were 104% (inactive) and 121% (inactive), respectively. For the same molecule, the percent response of DMSO control in [3] is 101% (inactive). The GFP response, % of DMSO in [5] is 113% (inactive). For the same molecule, the double positive events in assay [6] was determined as 57.9%. The vesicle binding response in assay [6] was 153% (inactive). The results for the inhibition in assay [7], in assay [11] and in assay [15] were 11.7% (inactive), -2.45% (inactive) and 1% (inactive), respectively. For the same molecule, the superoxide response (% of plate) in assay [8] was 88% (inactive). Besides, in [9], the aptamer binding inhibition is -2% (inactive). Also, the response in assay [10] was -17.8% (inactive); in assay [12], -1.21% (inactive). In addition, the binding (% of control) in [13] was 101% (inactive). For the same molecule, the efflux inhibition (fraction of control) in [14] was 0.04 (inactive). For the same molecule, the differentiation response in assay [16] is -6.96% (inactive).
